Out of some 390,000 compounds screened, about 4,000 (1%) were called active. Inconclusive results (about 4%) are left out. The list comes from a sample in which actives are over-represented; it also holds similar structures and randomly drawn compounds. Unmarked numbers belong to inactive results. Calls follow the shape of the dose curve; as a rule, active = well fitted inhibition curve with a large enough effect; inconclusive = small, poorly fitted or top-dose-only effect; inactive = no such curve, though single readings can be large or run the other way.
% is scaled to controls: 0 for no effect and ±100 for the full control effect; potency is read from the fitted curve at half-maximal effect.

Sequence of Thioredoxin reductase 1, cytoplasmic (Rattus norvegicus) (O89049 whole entry, looked up): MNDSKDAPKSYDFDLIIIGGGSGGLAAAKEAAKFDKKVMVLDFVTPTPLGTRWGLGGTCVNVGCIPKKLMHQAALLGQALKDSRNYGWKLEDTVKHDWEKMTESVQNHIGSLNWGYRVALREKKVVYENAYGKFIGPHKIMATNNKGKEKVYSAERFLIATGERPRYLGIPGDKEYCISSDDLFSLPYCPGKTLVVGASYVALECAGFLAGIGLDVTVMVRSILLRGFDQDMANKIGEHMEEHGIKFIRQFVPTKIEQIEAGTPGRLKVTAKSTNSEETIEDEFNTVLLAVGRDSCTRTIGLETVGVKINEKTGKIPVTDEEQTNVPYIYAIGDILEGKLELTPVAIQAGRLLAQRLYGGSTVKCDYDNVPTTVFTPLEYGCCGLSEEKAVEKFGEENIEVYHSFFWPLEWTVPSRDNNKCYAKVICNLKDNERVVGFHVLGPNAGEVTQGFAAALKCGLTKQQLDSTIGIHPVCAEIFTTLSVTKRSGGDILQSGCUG

This test concerns the target Thioredoxin reductase 1, cytoplasmic (Rattus norvegicus) (UniProt O89049). In words: qHTS Assay for Inhibitors of Mammalian Selenoprotein Thioredoxin Reductase 1 (TrxR1): qHTS. Also: nearly all actives have a fitted effect of over 65% in size. The settings on record: recombinant rTrxR1, NADPH fluorescence consumption, selenite substrate; series mostly up to 114 µM; activity change, negative = inhibition: at the top concentration. From the text: The selenoprotein thioredoxin reductase (TrxR; EC 1.8.1.9) is a FAD containing homodimeric pyridine nucleotide-disulfide oxidoreductase with many cellular roles. Together with NADPH and its prime substrate thioredoxin (Trx), the enzyme forms the core of the Trx system. The mammalian Trx system exerts a wide spectrum of functions including redox regulation, antioxidant defense, regulation of transcription factors as well as support of cell growth and replication. Many of these functions involve the reduction of Trx, which may subsequently reduce a number of different substrates including ribonucleotide reductase, peroxiredoxins or NFkB. Mammalian TrxR itself also has a broad substrate specificity, reducing both protein and non-protein substrates, including low molecular weight compounds such as dehydroascorbate, lipoic acid, ubiquinone, and juglone. In addition, several drugs in clinical use for anticancer treatment are indeed known to target TrxR1.
This BioAssay is a validation of an NADPH fluorescence-based, dual-purpose qHTS rTrxR1 assay designed to find potential inhibitors and substrates of rTrxR1. For this particular BioAssay, actives are potential inhibitors. See related BioAssay for substrate data deposition.
NIH Molecular Libraries Probe Production Network [MLPCN]
NIH Chemical Genomics Center [NCGC]
Assay Provider: Elias Arner, Karolinska Institute
Assay protocol: 2 uL of reagents (buffer in column 4 as negative control and 90 nM rTrxR1 in columns 1-3 and 5-48) were dispensed into Greiner black solid-bottom 1,536-well assay plates, followed by 1 uL of NADPH (400 uM final concentration) to each well. The plates were centrifuged at 1000 rpm for 15 seconds and subsequently incubated for 5 min at room temperature (~22 deg C) to allow for rTrxR1 reduction. Compounds (23 nL) were then transferred via Kalypsys pin tool equipped with 1536-pin array (10 nL slotted pins, V&P Scientific, San Diego, CA). In addition, a duplicate 2-fold serial dilution of the control compounds auranofin, a known gold-based TrxR1 inhibitor, and juglone (5-hydroxy-1,4-naphthoquinone), a natural TrxR1 substrate, were pin-transferred to columns 2 and 3, respectively. After incubation for 15 min at room temperature (~22 deg C), 1 uL of selenite (400 uM final concentration) were dispensed to each well. The plate was immediately transferred to a ViewLux high-throughput CCD imager (PerkinElmer), wherein kinetic measurements of NADPH fluorescence (Ex 340 nm, Em 450 nm) were acquired (8 minute kinetic read, see Table 1). Read 1 was utilized to assess the capacity of a compound to serve as an rTrxR1 substrate, i.e. a decrease in NADPH fluorescence compared to the no-compound background is an indication of a substrate behavior for that particular compound. For inhibitory activity of a compound, delta values, computed as the difference in fluorescence intensity between the first and last reads of an 8-minute time kinetic window, were used. All reagents were diluted in an assay buffer consisting of 50 mM Tris-HCl, pH 7.5, 2 mM EDTA, and 0.01% Tween-20.
Throughout the screen, reagent bottle and all liquid lines were made light-tight to minimize reagent degradation. All screening operations were performed on a fully integrated robotic system (Kalypsys, San Diego, CA) containing one RX-130 and two RX-90 anthropomorphic robotic arms (Staubli, Duncan, SC). Library plates were screened starting from the lowest and proceeding to the highest concentration, and a 'double-pinning' step of the highest concentration was required to access higher concentrations of compounds. Vehicle-only plates, with DMSO being pin-transferred to the columns 5-48, were inserted uniformly at the beginning and the end of each library in order to monitor and record any shifts in the background, which can be affected by reagent dispensers or loss in enzyme activity over time. […]
In general terms: qHTS replaces the single test concentration by a dilution series.
In the case of `Oc1ccc(CNc2ccccc2O)cc1`, the Potency is 7.94 µM (active).

With `CCOC(=O)c1c(-c2ccc(C)cc2C)csc1NC(=O)CSc1nnnn1C`, the “activity change, negative = inhibition” value was -2.88%. Still for that read-out and setting: with `O=C(NCC1CC1)C1(C(F)(F)F)C/C(=C\CCO)CCCO1` (stereo not drawn) the figure was 18.4% [at 57.1 µM]; with `Cn1c(SCC(=O)Nc2cccc(NC(=O)c3cccs3)c2)nnc1-c1ccncc1`, 11.5% [at 57.1 µM]. In the case of `CCCCS(=O)(=O)c1oc(-c2cccs2)nc1S(=O)(=O)c1ccccc1`, the Potency was 0.447 µM (active). As for `Cc1ccc(S(=O)(=O)c2nnn3c2nc(N2CCN(c4ccccc4F)CC2)c2cc(Cl)ccc23)cc1C`, the “activity change, negative = inhibition” value was 20.5%. On the same count and under the same terms, the result for `O=C(CC1N=C2c3ccccc3N=C(SCc3ccc(F)cc3)N2C1=O)NCc1cccs1` (stereo not drawn) reads 1.84% [at 57.1 µM]; that for `COc1ccc(CN2CCC(n3nccc3NC(=O)CCCc3ccccc3)CC2)cc1C`, -5.11%.

For the compound `COc1ccc(N2C(=O)CS(=O)(=O)C23C(=O)N(Cc2ccc(C)cc2)c2ccccc23)cc1Cl` (stereo not drawn), the “activity change, negative = inhibition” value is 23.5%. For the compound `Cc1c(Cl)cccc1NC(=O)Cn1cc(C(=O)c2cccs2)c2ccccc21`, the “activity change, negative = inhibition” value was 3.36%. In the case of `CC(C)[C@@H](NC(=O)OC(C)(C)C)C(=O)NCC1CCC(C(=O)N[C@@H](Cc2ccccc2)C(=O)O)CC1` (stereo partly drawn), the “activity change, negative = inhibition” value was 17.4% [at 57.1 µM].

Turning to `CC(/C=C/c1ccccc1)=N\NC(=O)C1CC1(C)c1ccccc1` (stereo not drawn), the “activity change, negative = inhibition” value is 12.3%. On the same count and under the same terms, the result for `CC1CN(C(=O)N2CCC(C(=O)NCc3ccco3)CC2)c2cc(Cl)ccc2O1` (stereo not drawn) reads 16.6%; that for `COc1cccc(N2CC(NC(=O)/C=C\c3ccccc3)CC2=O)c1` (stereo not drawn), 9.26% [at 57.1 µM]. For the compound `CCc1ccc2oc(-c3ccc(C)c(NC(=O)/C=C/c4ccco4)c3)nc2c1`, the “activity change, negative = inhibition” value was -24.3%. With `CC(CCc1ccccc1)NC(=O)c1cnc(Cl)c(Cl)c1` (stereo not drawn), the “activity change, negative = inhibition” value was 32.7%. Take `Cc1nnc(SCc2cc(=O)[nH]c(N3CCN(Cc4ccccc4)CC3)n2)s1`: the “activity change, negative = inhibition” value was 14.8% [at 57.1 µM]. Turning to `CC(Nc1ccc(-c2nc(-c3ccco3)no2)cc1[N+](=O)[O-])c1ccccc1` (stereo not drawn), the Potency is 44.7 µM (active).

For the compound `COc1cc(OC)cc(C(=O)Nc2ccc(-c3nc4ccccc4o3)c(O)c2)c1`, the Potency is 28.2 µM (active). Regarding `Cc1cccc(-n2ncc(Cl)c(Cl)c2=O)c1`, the Potency is 44.7 µM (active). Take `CCOC(=O)c1c(NC(=O)c2ccc(S(=O)(=O)N3CCCC(C)C3)cc2)sc2c1CCN(C(C)C)C2` (stereo not drawn): the “activity change, negative = inhibition” value is 12.5% [at 57.1 µM]. Same read-out and setting: with `COc1ccc(Cl)cc1C(=O)NNC(=S)NC(=O)/C=C/c1ccco1` the figure was 7.92%. As for `Cc1ccc(/C([O-])=C(/C(=S)NCc2ccco2)[n+]2ccccc2)cc1[N+](=O)[O-]`, the Potency is 56.2 µM (active). As to `CCOc1ccc(C(C)=O)cc1COC(=O)CNC(=O)c1cccs1`, the Potency was 22.4 µM (active). For `COc1ccc(-c2nc3scc(CCNS(=O)(=O)c4cc(F)ccc4OC)n3n2)cc1OC`, the “activity change, negative = inhibition” value was 12.3% [at 57.1 µM].

In the case of `O=C1C=CC(=O)N1c1ccc(N2CCCCC2)cc1`, the Potency is 0.708 µM (active).

For the compound `NC(=O)Nc1ccc(/C=C/c2ccnc3ccccc23)cc1`, the “activity change, negative = inhibition” value is 8.21%. `CC/C=C/C(=O)N1CC2(CC(c3cccc(NC(=O)CC)c3)=NO2)C[C@H]1C(N)=O` (stereo partly drawn): the “activity change, negative = inhibition” value was -13.2% [at 57.1 µM].

For the compound `C=C1CCN(C(CC(C)C)C(=O)N2CCOCC2)S(=O)(=O)c2ccccc21` (stereo not drawn), the Potency result was “inactive”.

Take `Cc1cccc(Oc2c([N+](=O)[O-])c(=O)n(C)c3ccccc23)c1`: the Potency is 3.16 µM (active). `CCOc1ccc(C(C)=O)cc1COC(=O)c1cnc(Cl)c(Cl)c1`: the “activity change, negative = inhibition” value was 24.3% [at 57.1 µM]. On to `O=C(Nc1ccc2oc(-c3ccc(O)c(Br)c3)nc2c1)c1cc2ccccc2o1`, for which the “activity change, negative = inhibition” value is 13.4%. Regarding `O=C(Nc1ccc(Br)cc1)c1ccc(Br)c(S(=O)(=O)NCc2ccccc2)c1`, the Potency entry is “inactive”. Consider `CC(C)(C)c1ccc(S(=O)(=O)Nc2ccc(O)c(Sc3nc4ccccc4s3)c2)cc1`, for which the “activity change, negative = inhibition” value was 13.8%. The same measure, in the same setting: with `COc1ccc(Cl)cc1N(C)C(=O)c1cc2c(=O)oc3ccc(C)cc3c2s1` the figure was 26.5%. Still for that read-out and setting: with `Nc1ccccc1N` the figure was 14.3%; with `Cc1oc(-c2ccccc2)nc1Cn1c(SCc2cccc(C(F)(F)F)c2)nc2cccnc21`, 12.9%. For `O=C(Cc1ccccc1)Nc1sc2c(c1C(=O)Nc1ccc(Br)cc1)CCC2`, the “activity change, negative = inhibition” value is 9.27%. With `CCOC(=O)c1cnc2[nH]c3ccccc3n2c1=O`, the Potency was 44.7 µM (active). Regarding `CC(C)S(=O)(=O)c1oc(-c2ccc(F)cc2)nc1S(=O)(=O)c1ccc(F)cc1`, the Potency is 1 µM (active). For the compound `Cc1ccc(NC(=O)C(=O)NCC(c2cccnc2)N2CCOCC2)cc1` (stereo not drawn), the “activity change, negative = inhibition” value is 7.14%. As to `CNC(=O)c1ccc(-c2nc(CN3CCc4ccccc43)c(C)o2)cc1`, the “activity change, negative = inhibition” value was 13.2% [at 57.1 µM].

As to `C[C@@H]1NC(=O)c2cc([N+](=O)[O-])cc(F)c2NCCC[C@@H](C(N)=O)NC(=O)[C@H](CC(N)=O)NC1=O`, the “activity change, negative = inhibition” value is -7.55%. Consider `Cc1c(CCO)sc[n+]1CC(=O)c1ccc2ccccc2c1`, for which the “activity change, negative = inhibition” value was 14%. The same measure, in the same setting: the result for `CCOc1ccc(C(C)NC(=O)CN2C(=O)NC3(CCCCC3)C2=O)cc1OCC` (stereo not drawn) reads -5.62%; that for `Cc1c(Cl)cccc1NC(=O)CCS(=O)(=O)c1ccc2c(c1)oc(=O)n2C`, 0.617%; that for `CCOC(=O)c1ccccc1NC(=O)c1nn(-c2ccc(OC)c(Cl)c2)c(=O)c2c1c1ccccc1n2C`, 15.4%. As for `O=C(Nc1ccc2nc(SCC(=O)N3CCCc4ccccc43)sc2c1)c1ccc(Cl)cc1`, the “activity change, negative = inhibition” value is 38.1%.

Values taken from PubChem BioAssay AID588453 (National Center for Advancing Translational Sciences (NCATS), 2011).
